According to PubChem BioAssay (Tox21):
Results filed as inconclusive are left out. Calls of active or inactive are those of the source. Unless noted, the call rests on the fitted dose curve; in most records, active means well fitted curve in the direction sought with a large enough effect in the repeat runs; inconclusive means weak or mixed curves; inactive means no such curve, though single readings can be large; an effect the other way counts as inactive or inconclusive.

Assays:
[1] = qHTS assay to identify small molecule antagonists of the estrogen receptor alpha (ER-alpha) signaling pathway using the BG1 cell line in the presence of 0.1 nM 17-beta-estradiol - cell viability counter screen (AID 1259241); further: nearly all actives have a fitted effect of over 40% in size
Method in brief: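 VM7Luc4E2, 4,000 cells/well, phenol red-free medium + 10% charcoal-stripped FBS; 24 hr plating; cpd + 0.1 nM E2 final, 22 hr 37C/5% CO2; CellTiter-Fluor 30 min, fluorescence.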

[2] = qHTS assay to identify small molecule antagonists of the androgen receptor (AR) signaling pathway using the MDA cell line in the presence of 0.5 nM R1881 - cell viability counter screen (AID 1259242); further: nearly all actives have a fitted effect of over 45% in size
Method in brief: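 Viability of MDA-kb2 cells was multiplexed with the luciferase AR readout; after 16 hr with compounds and R1881 at 0.5 nM final, CellTiter-Fluor fluorescence was recorded.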

[3] = qHTS assay to identify small molecule HDAC inhibitors (AID 1259364); further: potency means the concentration at half of the fitted maximal effect;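 further: wild-type HCT-116 cells with endogenous class I/II HDAC activity; nearly all actives have a fitted effect of over 45% in size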; on activity change, negative = inhibition: top concentration of the series differs between compounds
Method in brief: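 Read-out: luminescence of HDAC-Glo I/II reagent, 30 min RT, reflecting class I/II deacetylase activity in whole HCT-116 cells pre-exposed 2 h to DMSO-dissolved compounds.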

[4] = qHTS assay to identify small molecule agonists of the sonic hedgehog signaling (Shh) pathway - cell viability counter screen (AID 1259366); further: nearly all actives have a fitted effect of over 50% in size; further: potency means the concentration at half of the fitted maximal effect
Method in brief: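 Cytotoxicity counter screen run in the same wells as the Shh reporter assay. NIH/3T3 cells carrying a Gli1 response element–driven luciferase were treated with DMSO-dissolved compounds for 24hr, and live-cell protease activity was measured with CellTiter-Fluor.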

[5] = qHTS assay to identify small molecule antagonists of the sonic hedgehog signaling (Shh) pathway - cell viability counter screen (AID 1259367); further: nearly all actives have a fitted effect of over 55% in size; further: potency means the concentration at half of the fitted maximal effect
Method in brief: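 NIH/3T3-derived Gli1-Luc reporter cells, 2,000/well, plated 4 hr before compound addition, then stimulated with conditioned medium for 24 hr at 37C. Viability measured in the same wells by CellTiter-Fluor fluorescence, reagent added at 23 hr for 1 hr.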

[6] = qHTS assay to identify small molecule agonists of the sonic hedgehog signaling (Shh) pathway (AID 1259368; calls by dose curve;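 further: NIH/3T3-derived 3T3Gli1-Luc cells carrying a stable Gli1-driven firefly luciferase reporter; series mostly up to about 92 µM; nearly all actives have a fitted effect of over 15% in size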)
Method in brief: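 A Gli1 transcriptional response element controlled firefly luciferase in 3T3Gli1-Luc cells. Compounds and a positive control were added 4 hr after plating, and cells were incubated a further 24 hr at 37 C before luminescence detection.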

[7] = qHTS assay to identify small molecule HDAC inhibitors - cell viability counter screen (AID 1259365); further: series mostly up to about 92 µM; nearly all actives have a fitted effect of over 50% in size
Method in brief: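 Luminescence from CellTiter-Glo, developed 30min at room temperature, reports viability of wild-type HCT-116 cells treated 2hr with compounds at 37 C and 5% CO2 after overnight plating.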

[8] = target: Androgen receptor (Homo sapiens) (UniProt P10275); experiment: qHTS assay to identify small molecule antagonists of the androgen receptor (AR) signaling pathway using the MDA cell line in the presence of 0.5 nM R1881 (AID 1259243); further: nearly all actives have a fitted effect of over 50% in size
Method in brief: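 Reporter cells cultured without CO2 receive test chemicals, then 0.5 nM R1881 final; after 16 hr at 37C, ONE-Glo is added and light output recorded.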

[9] = target: Estrogen receptor (Homo sapiens) (UniProt P03372); experiment: qHTS assay to identify small molecule antagonists of the estrogen receptor alpha (ER-alpha) signaling pathway using the BG1 cell line in the presence of 0.1 nM 17-beta-estradiol (AID 1259244); further: nearly all actives have a fitted effect of over 50% in size
Method in brief: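 Estradiol at 0.1 nM (final) stimulates the endogenous ER-alpha of VM7Luc4E2 cells carrying an ERE-driven luciferase; compounds are co-incubated 22 h at 37C and luciferase output quantified by luminescence.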

[10] = qHTS assay to identify small molecule phospholipidosis (PLD) inducers (AID 1259344; active means well fitted curve in the direction sought with a large enough effect; an effect the other way counts as inactive or inconclusive; further: potency means the concentration at half of the fitted maximal effect)
Method in brief: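 HepG2 cells, 900/well, treated with compound plus LipidTOX Red for 24 h at 37 C; amiodarone positive and DMSO negative controls. Fixed with paraformaldehyde/Hoechst, then high-content imaging scored LipidTOX pit count and integrated intensity per well and per cell.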
On the % scale 0 is the no-effect control and ±100 the full control effect.

Androgen receptor (Homo sapiens), sequence (P10275 whole entry, looked up): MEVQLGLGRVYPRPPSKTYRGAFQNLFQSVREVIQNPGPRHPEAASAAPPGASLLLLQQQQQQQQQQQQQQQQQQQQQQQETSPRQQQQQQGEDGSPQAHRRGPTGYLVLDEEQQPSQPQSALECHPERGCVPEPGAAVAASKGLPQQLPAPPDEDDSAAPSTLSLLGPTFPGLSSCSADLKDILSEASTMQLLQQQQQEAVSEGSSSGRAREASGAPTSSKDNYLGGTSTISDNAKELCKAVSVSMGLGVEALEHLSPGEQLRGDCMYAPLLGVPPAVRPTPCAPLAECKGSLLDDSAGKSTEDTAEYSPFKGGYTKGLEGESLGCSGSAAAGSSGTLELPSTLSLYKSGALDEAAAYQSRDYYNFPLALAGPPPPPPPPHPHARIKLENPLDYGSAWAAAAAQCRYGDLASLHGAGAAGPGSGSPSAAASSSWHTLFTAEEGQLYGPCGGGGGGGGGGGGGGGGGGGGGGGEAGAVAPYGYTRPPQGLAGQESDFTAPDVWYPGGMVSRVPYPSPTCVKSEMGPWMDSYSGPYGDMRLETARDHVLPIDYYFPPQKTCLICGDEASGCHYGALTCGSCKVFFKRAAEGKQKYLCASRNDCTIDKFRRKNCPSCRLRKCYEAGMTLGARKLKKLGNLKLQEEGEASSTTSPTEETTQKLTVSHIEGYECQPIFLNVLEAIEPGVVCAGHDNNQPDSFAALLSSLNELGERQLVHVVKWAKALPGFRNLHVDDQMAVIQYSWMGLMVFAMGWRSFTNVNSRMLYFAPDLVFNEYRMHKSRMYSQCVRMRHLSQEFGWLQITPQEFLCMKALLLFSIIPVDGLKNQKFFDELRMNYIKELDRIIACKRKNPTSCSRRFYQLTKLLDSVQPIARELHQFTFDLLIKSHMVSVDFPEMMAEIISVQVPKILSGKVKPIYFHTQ
Estrogen receptor (Homo sapiens), sequence (P03372 whole entry, looked up): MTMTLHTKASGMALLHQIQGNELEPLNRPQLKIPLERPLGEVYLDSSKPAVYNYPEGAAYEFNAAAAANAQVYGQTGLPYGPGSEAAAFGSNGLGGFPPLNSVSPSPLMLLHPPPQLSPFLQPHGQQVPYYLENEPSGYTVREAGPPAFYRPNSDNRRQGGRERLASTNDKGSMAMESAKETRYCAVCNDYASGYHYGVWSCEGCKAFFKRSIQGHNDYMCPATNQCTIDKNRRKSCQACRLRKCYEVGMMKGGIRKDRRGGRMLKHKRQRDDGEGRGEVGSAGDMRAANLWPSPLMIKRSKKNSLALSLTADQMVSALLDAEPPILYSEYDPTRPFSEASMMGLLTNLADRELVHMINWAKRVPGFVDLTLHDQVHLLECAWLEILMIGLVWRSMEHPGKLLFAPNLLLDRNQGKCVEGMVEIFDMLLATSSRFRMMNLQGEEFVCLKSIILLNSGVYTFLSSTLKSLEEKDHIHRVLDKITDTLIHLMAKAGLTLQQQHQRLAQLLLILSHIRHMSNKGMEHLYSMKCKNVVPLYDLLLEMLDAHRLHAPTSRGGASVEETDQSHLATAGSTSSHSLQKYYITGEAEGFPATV

CCC(=O)c1ccc(Cl)cc1
inactive: outcome [1] | Potency [2] | Potency [3] | Potency [4] | Potency [5] | outcome [6]

C#CC(C)(C)O
inactive: outcome [1] | Potency [2] | Potency [3] | outcome [7] | Potency [4] | Potency [5] | outcome [6]

CC(C)C(C)(N)C#N (configuration not stated)
inactive: outcome [1] | Potency [2] | Potency [3] | outcome [7] | Potency [4] | outcome [6]

CNC(=O)Oc1cc(C)c(N(C)C)c(C)c1
inactive: outcome [1] | Potency [2] | Potency [3] | outcome [7] | Potency [4] | outcome [6]

CNC(=O)NC(O)C(Cl)(Cl)Cl (configuration not stated)
inactive: outcome [1] | Potency [8] | Potency [9] | Potency [10] | Potency [3] | outcome [7] | Potency [4] | Potency [5] | outcome [6]

CC(=NC#N)N(C)Cc1ccc(Cl)nc1
inactive: outcome [1] | Potency [2] | Potency [3] | outcome [7] | Potency [4] | outcome [6]

O=[N+]([O-])c1cccc(CCl)c1
inactive: outcome [1] | Potency [2] | Potency [3] | outcome [7] | Potency [4] | Potency [5] | outcome [6]

CON(C)C(=O)Nc1ccc(Br)c(Cl)c1
inactive: outcome [1] | Potency [2] | outcome [7] | Potency [4] | outcome [6]
active: Potency [3] 27.3 µM

CCOC(=O)C(SP(=S)(OC)OC)c1ccccc1 (configuration not stated)
inactive: outcome [1] | Potency [2] | Potency [3] | outcome [7] | Potency [4] | Potency [5] | outcome [6]

CC(Cl)(Cl)Cl
inactive: outcome [1] | Potency [2] | Potency [3] | Potency [4] | Potency [5] | outcome [6]

CCN1CCCC1CNC(=O)C(O)(c1ccccc1)c1ccccc1 (configuration not stated)
inactive: outcome [1] | Potency [2] | Potency [3] | outcome [7] | Potency [4] | Potency [5] | outcome [6]

NC1(c2ccccc2)CCCCC1
inactive: outcome [1] | Potency [9] | Potency [3] | outcome [7] | outcome [6]
active: Potency [10] 8.91 µM | Potency [4] 30.4 µM | Potency [5] 27.1 µM

C=C1C[C@@H]2[C@H](CC[C@]3(C)C(=O)CC[C@@H]23)[C@@]2(C)C=CC(=O)C=C12
inactive: outcome [1] | Potency [9] | Potency [10] | Potency [3] | outcome [7] | Potency [4]

NC(=O)OCCCc1ccccc1
inactive: outcome [1] | Potency [9] | Potency [10] | Potency [3] | Potency [4] | Potency [5] | outcome [6]

CCC1(c2ccccc2)C(=O)N(COC)C(=O)N(COC)C1=O
inactive: outcome [1] | Potency [8] | Potency [10] | Potency [3] | outcome [7] | Potency [4] | Potency [5] | outcome [6]

CCCN1CCC[C@@H]2Cc3[nH]ncc3C[C@H]21
inactive: outcome [1] | Potency [9] | Potency [10] | Potency [3] | outcome [7] | Potency [4] | Potency [5] | outcome [6]

CCCC(C)C1(CC)C(=O)N=C(S)NC1=O (configuration not stated)
inactive: outcome [1] | Potency [10] | Potency [3] | outcome [7] | Potency [4] | Potency [5] | outcome [6]

C=C(Cl)CSC(=S)N(CC)CC
inactive: Potency [2] | Potency [3] | outcome [7] | Potency [4]

OP(O)c1ccccc1
inactive: outcome [1] | Potency [8] | Potency [9] | Potency [3] | outcome [7] | Potency [4] | Potency [5] | outcome [6]

ClCCN1CCCC1
inactive: outcome [1] | Potency [9] | Potency [3] | outcome [7] | Potency [4] | Potency [5] | outcome [6]

O=C(O)C(Cl)Br (configuration not stated)
inactive: outcome [1] | Potency [3] | outcome [7] | Potency [4] | Potency [5] | outcome [6]

CCOC(=O)CCl
inactive: outcome [1] | Potency [9] | Potency [3] | outcome [7] | Potency [4] | Potency [5] | outcome [6]

COC[C@@H](NC(C)=O)C(=O)NCc1ccccc1
inactive: outcome [1] | Potency [8] | Potency [3] | Potency [4] | outcome [6]

Brc1c(Br)c(Br)c(Br)c(Br)c1Br
inactive: activity change, negative = cytotoxicity [1] -4.2% [at 8.39 µM] | activity change, negative = inhibition [9] 3.5% [at 8.39 µM] | activity change, negative = inhibition [3] 4.51% [at 8.39 µM] | activity change, negative = cytotoxicity [7] 1.6% [at 8.39 µM] | viability change, negative = cytotoxic [4] 2.28% [at 8.39 µM] | viability change, negative = cytotoxic [5] 1.61% [at 8.39 µM] | activity change [6] -2.81% [at 8.39 µM]

Cn1c(N)nc2c3cccnc3ccc21
inactive: Potency [2] | Potency [9] | Potency [3] | outcome [7] | outcome [6]
active: Potency [4] 26 µM | Potency [5] 26 µM

O=C(Cl)C(Cl)Cl
inactive: outcome [1] | Potency [9] | Potency [3] | outcome [7] | Potency [4] | Potency [5] | outcome [6]

CC(Cc1ccccc1)NCCn1cnc2c1c(=O)n(C)c(=O)n2C (configuration not stated)
inactive: outcome [1] | Potency [9] | Potency [10] | Potency [3] | outcome [7] | outcome [6]

CCCN1CCC[C@@H]2Cc3nc(N)ncc3C[C@H]21
inactive: outcome [1] | Potency [9] | Potency [10] | Potency [3] | Potency [4] | Potency [5] | outcome [6]

O=C1CCCCC1Cl (configuration not stated)
inactive: outcome [1] | Potency [3] | outcome [7] | Potency [4] | Potency [5]

C(COCC1CO1)OCC1CO1 (configuration not stated)
inactive: outcome [1] | Potency [9] | Potency [3] | Potency [4] | outcome [6]

CC(C)NCC(O)c1ccc([N+](=O)[O-])cc1 (configuration not stated)
inactive: outcome [1] | Potency [10] | Potency [3] | Potency [4] | Potency [5]

NC(=O)CS(=O)C(c1ccccc1)c1ccccc1 (configuration not stated)
inactive: outcome [1] | Potency [9] | Potency [10] | Potency [3] | outcome [7] | Potency [4] | outcome [6]

CCN(CCO)CCn1c(Cc2ccccc2)nc2c1c(=O)n(C)c(=O)n2C
inactive: outcome [1] | Potency [9] | PLD induction [10] -2.9% [at 7.66 µM] | Potency [3] | Potency [4] | Potency [5] | outcome [6]

CN1COCN(Cc2cnc(Cl)s2)/C1=N\[N+](=O)[O-]
inactive: outcome [1] | Potency [3] | outcome [7] | Potency [4] | Potency [5]

COc1ccccc1OC
inactive: outcome [1] | Potency [9] | Potency [3] | outcome [7] | Potency [4] | Potency [5] | outcome [6]

C=CCc1cc(OC)c2c(c1)OCO2
inactive: outcome [1] | Potency [3] | outcome [7] | Potency [4] | outcome [6]

CCCCOC(C)=O
inactive: outcome [1] | Potency [9] | Potency [3] | outcome [7] | Potency [4] | Potency [5] | outcome [6]

CC[C@H](O)C(C[C@H](C)N(C)C)(c1ccccc1)c1ccccc1
inactive: outcome [1] | Potency [9] | Potency [3] | outcome [7] | outcome [6]

CC(C)(C1CCC(O)CC1)C1CCC(O)CC1 (configuration not stated)
inactive: outcome [1] | Potency [9] | Potency [3] | Potency [4] | Potency [5]

CCC(=O)OC1(c2ccccc2)CCN(C)CC1
inactive: outcome [1] | Potency [10] | Potency [3] | Potency [4] | Potency [5]

O=C(Cl)OCc1ccccc1
inactive: outcome [1] | Potency [9] | Potency [3] | outcome [7] | Potency [4] | outcome [6]

CCCCCCCC(=O)Cl
inactive: outcome [1] | Potency [9] | Potency [3] | outcome [7] | Potency [4] | Potency [5]

COP(=O)(O)OC
inactive: outcome [1] | Potency [8] | Potency [9] | Potency [3] | Potency [4] | Potency [5] | outcome [6]

CS(=O)(=O)c1ccc(C(=O)C2C(=O)CCCC2=O)c(Cl)c1COCC(F)(F)F
inactive: outcome [1] | Potency [9] | Potency [3] | outcome [7] | Potency [4] | Potency [5] | outcome [6]

O=C/C=C/c1ccco1
inactive: outcome [1] | Potency [8] | Potency [9] | Potency [3] | outcome [7] | Potency [4] | Potency [5] | outcome [6]

c1ccc2c(c1)CCNC2
inactive: outcome [1] | Potency [3] | outcome [7] | Potency [4] | Potency [5] | outcome [6]

CCOC(=O)N(C)N=O
inactive: outcome [1] | Potency [3] | outcome [7] | Potency [4] | Potency [5] | outcome [6]
